Screens as filed in PubChem BioAssay.
HCV inhibitor = qHTS Assay for Inhibitors of Hepatitis C Virus (HCV). Huh7.5.1 HCVcc-Cre infection, luciferase reporter, 44 h. AID 651820, 2012. Potency, µM (highest dose often 41.8 µM), actives largely listed as inhibitors. actives 3.4% (n = 340,000); active = well fitted inhibition curve with a large enough effect; inconclusive = small, poorly fitted or top-dose-only effect, or another doubt; inactive = no such curve, though single readings can be large or run the other way
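Cells seeded at 1,000/well and cultured 4 h, then compounds added followed by HCVcc-Cre virus (~0.5 moi). After 44 h further culture, luciferase substrate was added, plates held 15 min at room temperature, and luminescence read for 15 sec.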
FMDV inh = High Throughput Screening for Foot and Mouth Disease Virus Antivirals | FMDV antiviral cell-based qHTS | Potency, µM (series often up to 57.9 µM), actives largely listed as inhibitors | actives 1.2% (n = 410,000) | AID 1159524, 2015; calls by dose curve; tested in HEK293T cells; also: read-out not given here; nearly all actives have a fitted effect of over 45% in size
Vaccinia mCherry = qHTS for Stage-Specific Inhibitors of Vaccinia Orthopoxvirus: mCherry Reporter Primary qHTS; Vaccinia virus mCherry reporter infection, fluorescence; Potency, µM (series often up to 36.5 µM), most hits filed as inhibitors; actives 0.63% (n = 310,000); AID 720579, 2013; calls by dose curve; tested in A549 cells; also: nearly all actives have a fitted effect of over 35% in size
Vaccinia Venus = qHTS for Stage-Specific Inhibitors of Vaccinia Orthopoxvirus: Venus Reporter Primary qHTS; Vaccinia virus Venus reporter expression, fluorescence; Potency, µM (top dose mostly 36.5 µM), most hits filed as inhibitors; actives 0.46% (n = 330,000); AID 720580, 2013; calls by dose curve; tested in A549 cells; also: nearly all actives have a fitted effect of over 30% in size
LASV entry inh = qHTS for Inhibitors of binding or entry into cells for Lassa Virus; Potency, µM (series often up to 37.9 µM), usual class: inhibitors; Lassa virus pseudotype entry inhibition, cell reporter; actives 1.2% (n = 300,000); calls by dose curve; tested in HEK293 cells; also: nearly all actives have a fitted effect of over 50% in size
Marburg entry inh = qHTS for inhibitors of binding or entry into cells for Marburg Virus; Marburg virus pseudotyped entry inhibition, cell reporter; Potency, µM (series often up to 37.8 µM), usual class: inhibitors; actives 1.8% (n = 300,000); AID 540276, 2011; calls by dose curve; tested in HEK293 cells
Large screens that a line does not name were inactive; ! = not confirmed by another sample. Most compounds without a hit are left out; they make up all but 5.3% or so of the library.

Cc1ccc(C)c(N2CCN(C(=S)Nc3ccc4nc(N5CCN(C)CC5)cc(C)c4c3)CC2)c1	HCV inhibitor 2.5µM, FMDV inh inconclusive (no result: Vaccinia mCherry, Vaccinia Venus, LASV entry inh, Marburg entry inh)
CCc1c(N)nc(N)nc1Nc1ccc(C)c(C)c1	FMDV inh inconclusive, Vaccinia mCherry inconclusive, Marburg entry inh inconclusive
C=CCn1c(=NC(=O)C2COc3ccccc3O2)sc2cc(S(N)(=O)=O)ccc21 (stereo not given)	FMDV inh 32µM
CCCN(C(=O)c1cc2ccc3cccnc3c2[nH]1)c1ccc(F)cc1	LASV entry inh inconclusive (no result: HCV inhibitor, Marburg entry inh)
CCn1c(Cn2nnc(-c3ccccc3)n2)nnc1SCC(=O)Nc1ccc(C(C)=O)cc1	HCV inhibitor inconclusive, Marburg entry inh inconclusive (no result: FMDV inh)
C=CCOc1ccc(/C(O)=C2\C(=O)C(=O)N(CCN(C)C)[C@@H]2c2cccs2)cc1	none (no result: HCV inhibitor, FMDV inh, Vaccinia mCherry, Vaccinia Venus, LASV entry inh)
CC(C)(C)c1ccc(C(=O)N/N=C/c2cccc(Cl)c2)cc1	HCV inhibitor 7.1µM (no result: Vaccinia mCherry, Vaccinia Venus)
CC(C)Cc1nc2oc3c(NCCCN4CCOCC4)ncnc3c2c2c1CCC2	HCV inhibitor 10µM, LASV entry inh inconclusive, Marburg entry inh inconclusive (no result: Vaccinia mCherry, Vaccinia Venus)
Cc1ccc(C(=O)N2CCc3cc(CNC(=O)c4ccnn4C)ccc32)cc1	FMDV inh inconclusive, Vaccinia Venus inconclusive, LASV entry inh inconclusive (no result: HCV inhibitor, Marburg entry inh)
COc1ccc(C(NC(C)=O)c2cc(Cl)c3cccnc3c2O)cc1OC (stereo not given)	HCV inhibitor 2µM, Vaccinia mCherry inconclusive, Vaccinia Venus inconclusive, LASV entry inh 2.8µM, Marburg entry inh inconclusive
Cc1nc(SCC(=O)c2cc(C)n(C3CC3)c2C)c2ccccc2n1	FMDV inh 10µM, Vaccinia Venus inconclusive (no result: HCV inhibitor, LASV entry inh, Marburg entry inh)
O=C(C1CCCN(S(=O)(=O)c2cccc3nonc23)C1)N1CCN(c2cccc(Cl)c2)CC1 (stereo not given)	HCV inhibitor 7.9µM, Marburg entry inh 23µM!
Cc1nn(C)c(C)c1S(=O)(=O)N1CCCC(C(=O)N2CCN(c3ccc(Cl)cc3)CC2)C1 (stereo not given)	HCV inhibitor inconclusive, FMDV inh inconclusive, Vaccinia mCherry inconclusive, Vaccinia Venus inconclusive, Marburg entry inh inconclusive
Cc1ccc(C)c(S(=O)(=O)N2CCCC2CNC(=O)c2ccc([N+](=O)[O-])cc2)c1 (stereo not given)	HCV inhibitor 11µM, FMDV inh inconclusive, LASV entry inh inconclusive, Marburg entry inh inconclusive
O=C(COc1ccc(S(=O)(=O)N2CCOCC2)cc1)Nc1ccc(Br)cc1	HCV inhibitor 10µM, FMDV inh inconclusive (no result: Vaccinia mCherry, Vaccinia Venus, LASV entry inh, Marburg entry inh)
Cc1cc(C(=O)CN2C(=O)c3ccccc3S2(=O)=O)c(C)n1CC1CCCO1 (stereo not given)	FMDV inh 0.28µM, LASV entry inh 0.46µM, Marburg entry inh 0.58µM
OC(COCC(F)(F)C(F)(F)C(F)(F)C(F)F)Cn1c2ccc(Cl)cc2c2cc(Cl)ccc21 (stereo not given)	HCV inhibitor 3.2µM, FMDV inh inconclusive, Vaccinia mCherry inconclusive, Vaccinia Venus 11µM, LASV entry inh inconclusive, Marburg entry inh inconclusive
COCCn1c(C)cc(C(=O)COC(=O)CNC(=O)c2ccccc2)c1C	FMDV inh 25µM
Cc1c(C(=O)OCC(=O)N(C)Cc2ccc(Cl)cc2)oc2ccccc12	none (no result: Vaccinia mCherry, Vaccinia Venus, LASV entry inh, Marburg entry inh)
CCCCCCCCCC[N+](C)(C)CC/C=C1/c2ccccc2Sc2ccc(Cl)cc21	HCV inhibitor inconclusive, FMDV inh inconclusive, Vaccinia mCherry inconclusive, Vaccinia Venus 11µM (no result: LASV entry inh, Marburg entry inh)
CCCCCCNC(=O)CNC(=S)N(Cc1cccs1)C1CCCCC1	HCV inhibitor 10µM (no result: Vaccinia mCherry, Vaccinia Venus, LASV entry inh, Marburg entry inh)
CCN(CC)C(C)CN1c2ccccc2Sc2ccccc21 (stereo not given)	FMDV inh 28µM, Vaccinia Venus inconclusive, Marburg entry inh inconclusive (no result: HCV inhibitor)
CC(=O)Nc1nnc(SCc2cc(=O)c3cccc(Cl)c3[nH]2)s1	LASV entry inh inconclusive (no result: HCV inhibitor, Marburg entry inh)
Cc1cc(C)cc(-n2ccn(CC(=O)Nc3ccccc3F)c(=O)c2=O)c1	none (no result: HCV inhibitor, Marburg entry inh)
N#CC1CCCc2c1[nH]c1ccc([N+](=O)[O-])cc21 (stereo not given)	HCV inhibitor inconclusive, LASV entry inh inconclusive, Marburg entry inh 10µM
C=C(C)C1CC=C(C)/C(=N\NC(=S)Nc2ccc(C)cc2)C1 (stereo not given)	HCV inhibitor inconclusive, LASV entry inh 13µM, Marburg entry inh inconclusive
CN(c1ccccc1)c1ccc(/C=C/[N+](=O)[O-])cc1	HCV inhibitor inconclusive, FMDV inh 16µM, LASV entry inh inconclusive, Marburg entry inh inconclusive
CC1c2cc3c(cc2CCN1C(=O)c1ccc(Br)cc1)OCCCO3 (stereo not given)	FMDV inh inconclusive (no result: Vaccinia mCherry, Vaccinia Venus, LASV entry inh, Marburg entry inh)
OC1(c2ccc(Cl)cc2)CCN(Cc2cn[nH]c2-c2ccc(F)cc2)CC1	HCV inhibitor 8.9µM, Marburg entry inh inconclusive
CN(Cc1ccccc1)CC(O)COc1ccc(CNCCc2ccncc2)cc1 (stereo not given)	HCV inhibitor 13µM, Vaccinia mCherry inconclusive (no result: LASV entry inh, Marburg entry inh)
COc1ccc(C(=O)NCc2nc(-c3ccccc3NC(=O)c3cc(C)oc3C)oc2C)cc1F	none (no result: HCV inhibitor, LASV entry inh, Marburg entry inh)
Cn1c(Cl)cnc1C1CC(=O)c2cc(Cl)ccc2O1 (stereo not given)	HCV inhibitor inconclusive, FMDV inh 20µM, LASV entry inh inconclusive, Marburg entry inh 10µM
CC(C)CNC(=O)Cn1c(=O)c2c(ncn2CC(C)C)n(Cc2ccccc2)c1=O	HCV inhibitor 11µM, LASV entry inh inconclusive
CN1CCC2(CC1)[C@H]1CN(C)CC=C1C(C#N)=C(N)C2(C#N)C#N	none (no result: HCV inhibitor, FMDV inh, Vaccinia mCherry, Vaccinia Venus, LASV entry inh)
COc1ccc(-c2csc(NC(C)c3nc4cc(C(F)(F)F)ccc4n3CCOCCO)n2)cc1 (stereo not given)	HCV inhibitor 8.9µM, FMDV inh inconclusive, Vaccinia mCherry inconclusive, Vaccinia Venus inconclusive (no result: LASV entry inh, Marburg entry inh)
Nc1nc(CSc2nnnn2-c2ccccc2)nc(N2CCCc3ccccc32)n1	HCV inhibitor 11µM, FMDV inh 28µM, Vaccinia mCherry inconclusive, LASV entry inh inconclusive, Marburg entry inh inconclusive
COc1ccc(C(=O)N/N=C(\C)c2ccccn2)cc1OC	HCV inhibitor inconclusive, FMDV inh inconclusive, Vaccinia mCherry 2.2µM, Vaccinia Venus inconclusive, LASV entry inh 5.6µM, Marburg entry inh 6.3µM
Cc1c(N2CCCC2)cc2c(c1NC(=O)c1ccccc1Cl)C(C)(C)CC2(C)C	HCV inhibitor 25µM (no result: LASV entry inh, Marburg entry inh)
O=C(N/N=C/c1cccc(F)c1)c1ccc(Cl)cc1	Marburg entry inh inconclusive
COc1ccc(NC(=O)C2CC23CCN(Cc2cccc4ncccc24)CC3)cc1Cl (stereo not given)	none (no result: HCV inhibitor, LASV entry inh, Marburg entry inh)
C[n+]1c2ccccc2nc2ccc(NCCO)cc21	HCV inhibitor 14µM, FMDV inh inconclusive, LASV entry inh inconclusive, Marburg entry inh inconclusive
CCCCCCCCSc1nnc(/N=C/N(C)C)s1	none
COc1ccc(Cl)cc1NC(=O)C(C)n1nnc2sc3c(c2c1=O)CCCC3 (stereo not given)	none (no result: HCV inhibitor)
CC[C@H]1OC(=O)[C@H](C)[C@@H](O[C@H]2C[C@@](C)(OC)[C@@H](O)[C@H](C)O2)C(C)[C@@H](O[C@@H]2O[C@H](C)C[C@H](N(C)C)[C@@H]2O)[C@](C)(OC)C[C@@H](C)C(=O)[C@H](C)[C@@H](O)[C@]1(C)O (stereo not given in full)	none (no result: HCV inhibitor, Vaccinia mCherry, Vaccinia Venus, LASV entry inh, Marburg entry inh)
COC(=O)c1c(C(=O)OC)c2c3cc(OC)c(OC)cc3ccn2c1C(=O)OC	LASV entry inh inconclusive (no result: HCV inhibitor, FMDV inh, Vaccinia mCherry, Vaccinia Venus)
CCc1cccc(-n2c(=O)c3cccnc3n2CC(=O)Nc2c(C)cc(C)cc2C)c1	none (no result: HCV inhibitor, Marburg entry inh)
Cc1ccc(CC(=O)Nc2cccnc2)cc1	none (no result: LASV entry inh, Marburg entry inh)
C#CCCCO/N=C1\C[C@@H](O)[C@@H](O)[C@@H]2[C@@H]3C(=O)N(C4CCCCC4)C(=O)[C@@H]3CC[C@@H]12	none (no result: HCV inhibitor, FMDV inh, Vaccinia mCherry, Vaccinia Venus, LASV entry inh)
CC(C)Cc1nc2oc3c(Cl)ncnc3c2c2c1CCC2	HCV inhibitor 4.5µM, LASV entry inh inconclusive, Marburg entry inh inconclusive
